From PubChem BioAssay
A selection: hits, their analogues and other compounds. The true share with any hit is near 7.4%.
ELG1 genotox – qHTS screen for small molecules that induce genotoxicity in human embryonic kidney (HEK293T) cells expressing luciferase-tagged ELG1; AID 504466, 2011; Potency, µM (highest dose often 46 µM), usual class: activators; actives 1.3% (n = 330,000); HEK293T ELG1-luciferase reporter, luminescence, 16 h; also: nearly all actives have a fitted effect of over 60% in size
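Reporter readout depends on ELG1 protein level, which increases with genetic stress. After 16 hr compound exposure at 37 °C, luciferase activity was quantified using ONE-Glo.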
SMN2 splice enh – qHTS Assay for Enhancers of SMN2 Splice Variant Expression; HEK293 SMN2-luciferase splicing reporter, luminescence, 30-36 h; Potency, µM (doses to about 46.1 µM), actives largely listed as activators; actives 2.8% (n = 210,000); AID 1458, 2008; also: nearly all actives have a fitted effect of over 55% in size
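qHTS luciferase splicing reporter: luminescence rises when SMN2 exon 7 is included in transfected HEK293 cells. Compound exposure lasted 30-36 h at 37C, with 4.5 mM final sodium butyrate as control, followed by a ONE-Glo read.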
Rab9 promoter act – qHTS Assay for Rab9 Promoter Activators | Huh7 Rab9 promoter-luciferase reporter, luminescence, 24 h | Potency, µM (highest dose often 9.22 µM), actives largely listed as activators | actives 2.8% (n = 320,000) | AID 485297, 2010; also: nearly all actives have a fitted effect of over 60% in size
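Luminescence from Amplite-detected luciferase (10 minutes, ambient) reports Rab9 promoter activation. Before that, stable Rab9-luciferase Huh7 cells (1500/well, reduced-serum OP-MEM I plus 10% FBS) were exposed to compound for 24 hours at 37C.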
NPC1 prom act – qHTS Assay for NPC1 Promoter Activators; Huh7 NPC1 promoter luciferase reporter, 24 h; Potency, µM (titrated, usually from 9.22 µM), usual class: activators; actives 2.4% (n = 320,000); also: nearly all actives have a fitted effect of over 60% in size
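Luciferase expression driven by the NPC1 promoter was measured in stably transfected Huh7 cells after a 24 h compound incubation, using a luciferase reagent and a luminescence read.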
KinaseGlo FLuc – Counterscreen for Luciferase (Kinase-Glo TM) Inhibition; Kinase-Glo luciferase, ATP luminescence, 8 min; Potency, µM (highest dose often 38.3 µM), hits mostly inhibitors; actives 0.28% (n = 200,000); also: nearly all actives have a fitted effect of over 60% in size
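Substrate mix (final 50 mM imidazole pH 7.2, 50 mM KCl, 7 mM MgCl2, 10 uM ATP, 0.01% Tween 20, 0.05% BSA) plus pin-tool compound, then Kinase-Glo detection mix; 8 min ambient, luminescence read.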
FLuc modulator – qHTS profiling assay for firefly luciferase inhibitor/activator using purifed enzyme and Km concentrations of substrates (counterscreen for miR-21 project); purified FLuc, Km substrates, luminescence inhibition; Potency, µM (doses to about 57.5 µM), hits mostly inhibitors; Luciferin 4-monooxygenase (Photinus pyralis), P08659; actives 6.9% (n = 360,000); also: nearly all actives have a fitted effect of over 55% in size
Target sequence (P08659 whole entry, looked up): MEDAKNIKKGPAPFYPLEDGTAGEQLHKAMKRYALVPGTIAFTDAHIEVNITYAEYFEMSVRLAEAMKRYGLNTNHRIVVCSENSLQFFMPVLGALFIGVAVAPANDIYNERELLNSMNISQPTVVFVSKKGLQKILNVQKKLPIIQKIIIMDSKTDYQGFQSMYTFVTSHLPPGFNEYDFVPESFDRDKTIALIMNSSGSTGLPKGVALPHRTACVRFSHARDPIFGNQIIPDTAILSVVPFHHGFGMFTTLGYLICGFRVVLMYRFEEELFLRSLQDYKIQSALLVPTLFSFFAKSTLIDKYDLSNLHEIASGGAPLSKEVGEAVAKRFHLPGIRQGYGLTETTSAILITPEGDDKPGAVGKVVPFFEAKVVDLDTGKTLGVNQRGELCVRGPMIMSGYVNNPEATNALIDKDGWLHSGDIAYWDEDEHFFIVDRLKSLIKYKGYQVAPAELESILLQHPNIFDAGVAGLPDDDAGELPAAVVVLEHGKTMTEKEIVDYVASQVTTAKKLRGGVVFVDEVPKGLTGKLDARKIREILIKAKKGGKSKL
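Purified P. pyralis luciferase (10nM final) with 10uM D-luciferin and 10uM ATP (Km levels) in 50mM Tris acetate pH 7.5, 10mM Mg acetate, 0.01% Tween-20, 0.05% BSA; qHTS 6-point titration, ~60 µM downward; luminescence read.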
Numbers stand for hits; . = inactive; ? = inconclusive; / = no result shown; [ ] = another dose, or the depositor's remark. Calls follow the shape of the dose curve; as a rule, active = well fitted curve in the direction sought with a large enough effect; inconclusive = small, poorly fitted or top-dose-only effect, or another doubt; inactive = no such curve, though single readings can be large; an effect the other way counts as inactive or inconclusive.

SMILES	ELG1 genotox	SMN2 splice enh	Rab9 promoter act	NPC1 prom act	KinaseGlo FLuc	FLuc modulator
COc1ccc(-n2nc(C(=O)NCC(=O)N3CCN(c4ccccc4F)CC3)c3ccccc3c2=O)cc1OC	.	/	.	?	/	0.953µM
O=C(CSc1nnc(NC(=O)c2ccc3c(c2)OCO3)s1)NCc1ccco1	?	3.98µM	0.708µM	1.12µM	.	0.757µM
O=C1CCCC1C(O)c1ccc2ccccc2c1 (configuration not stated)	/	.	/	/	.	/
COc1ccc(NC(=O)c2cc(-c3ccc(C)o3)nc3ccccc23)cc1OC	.	.	?	.	6.3µM	0.95µM
Cc1cccc(OCC(=O)Nc2ccc3nc(SCc4ccccc4)sc3c2)c1	/	/	/	/	/	.
COc1ccc(CNC(=O)C(C)n2nc(C)c3sc4ccccc4c3c2=O)cc1OC (configuration not stated)	/	/	/	/	/	.
Cc1ccc(NC(=O)/C=C/c2ccccc2)c(Br)c1	/	8.9µM	/	/	/	2.7µM
O=C(NC1CC1)c1ccc(-c2nc3ccccc3s2)s1	0.26µM	0.5µM	0.32µM	0.4µM	?	0.15µM
Cc1ccc(-c2noc(CCCC(=O)NCc3ccco3)n2)cc1	/	.	/	/	/	.
O=C(NCc1nc2ccccc2n1Cc1ccccc1Cl)c1ccccc1	/	.	/	/	/	.
CCC(NC(=O)c1ccccc1NC(=O)C(C)(C)C)C(=O)N1CCCC1 (configuration not stated)	.	/	.	.	/	.
C#CCn1cc(/C=N/Nc2nc3ccccc3[nH]2)c2ccccc21	.	?	.	.	.	19µM
CC(C)Oc1cccc(C(=O)N/N=C/c2ccoc2)c1	?	/	.	.	/	11µM
COc1ccc2sc3ccccc3c(=O)c2c1OC	?	.	?	?	.	15µM
Cc1cc(C)n(-c2ccc(C(=O)Nc3nnc(C)s3)cc2)n1	?	.	?	.	.	13µM
C=CCNC(=O)/C(C#N)=C/c1ccc(SC)cc1	.	.	.	.	.	12µM
CCOC(=O)c1cc(-c2ccc(F)cc2)n(CCC(=O)Nc2nc3cc(C)c(C)cc3s2)c1C	/	/	/	/	/	.
O=C(Cn1cc(SCc2ccccc2Cl)c2ccccc21)N1CCOCC1	.	18µM	?	?	.	12µM
CS(=O)(=O)c1ccc(CNC(=O)[C@H]2C[C@@H]2[C@H](NP(=O)(c2ccccc2)c2ccccc2)c2ccccc2)cc1	/	.	/	/	.	/
CCCCn1c(N)nc2ccccc21	.	.	.	.	.	.
COc1cccc([C@@H]2Oc3ccc(OC)cc3C(=O)[C@H]2OC(=O)NCCc2ccc(OC)c(OC)c2)c1	/	11µM	/	/	.	/
C/C(=N\NC(=O)c1ccccc1O)c1ccc(Br)s1	.	1.6µM	?	?	.	3.8µM
N#C/C(=C\c1cccs1)C(=O)c1ccccc1Cl	.	/	.	.	/	21.3µM
CCOC(=O)Cc1csc(NC(=O)c2c(-c3c(Cl)cccc3Cl)noc2C)n1	.	.	.	.	.	.
O=C(/C=C/C=C/c1ccc2c(c1)OCO2)N1CCCCC1	12µM	14µM	2.5µM	2.5µM	.	8.5µM
SMILES	ELG1 genotox	SMN2 splice enh	Rab9 promoter act	NPC1 prom act	KinaseGlo FLuc	FLuc modulator
COc1cccc(C(=O)Nc2cccc(SC)c2)c1	9.2µM	?	?	.	.	9.5µM
O=C(O)CN1C(=O)/C(=C/c2ccc(N3CCCCC3)o2)SC1=S	.	/	.	.	/	11µM
CCc1nc2ccc(C(=O)O)cc2nc1CC	?	.	?	?	.	24µM
COc1ccc(-c2oc(=O)c3cc(OC)c(OC)cc3c2/C=C/c2ccc(OC(C)=O)cc2)cc1	.	/	/	/	/	/
Cc1c(C(=O)NCc2ccoc2)oc2ccc3c(c12)C(=O)CC(C)(C)O3	?	16µM	?	?	.	8.5µM
CC(C)c1ccc(NC(=O)C2CCN(c3ncnc4c3nc3n4CCCCC3)CC2)cc1	.	/	.	.	/	.
Cc1cc(C)n(CC(=O)N/N=C/c2cccs2)n1	.	.	.	.	.	17µM
C[C@@]1(CCOCc2ccccc2)NC(=O)NC1=O	/	.[9.22 µM]	/	/	.[7.66 µM]	/
Cc1cccc(NS(=O)(=O)c2ccc(NC(=O)N3CCCC3)cc2)c1	/	/	/	/	/	.
Nc1ccc(C(=O)N/N=C/c2cn(Cc3ccccc3)c3ccccc23)cc1	.	/	.	.	/	17µM
CCN(CC)c1ccc(/C=N/Nc2nc(C)cc(C)n2)cc1	.	/	.	.	/	?
CC(=O)COc1ccc2c(C)c(-c3ccccc3)c(=O)oc2c1	.	.	3.2µM	?	.	17µM
O=C(CC1N=C2c3ccccc3N=C(SCc3ccccc3F)N2C1=O)NCc1ccc2c(c1)OCO2 (configuration not stated)	/	/	/	/	/	.
Cc1ccc2c(c1)C(c1ccc(F)cc1)N(C(=O)c1ccc(OC(C)C)cc1)CC(=O)N2 (configuration not stated)	/	.	/	/	/	.
CCOc1ccc(NC(=O)C2CCN(c3nnc(-n4c(C)ccc4C)s3)CC2)cc1	/	.	/	/	/	.
Cc1ccc(-n2nnc(-c3cc4ccccc4nc3Cl)n2)cc1	?	/	4.5µM	?	/	6µM
CC(Sc1nc2c([nH]c3ccccc32)c(=O)n1-c1ccccc1)c1ccccc1 (configuration not stated)	/	/	/	/	/	.
COc1ccc(/C=N/c2c(-c3ccco3)nc3ccccn23)cc1OC	.	.	?	?	?	0.426µM
Cc1ccc(NC(=O)c2ccc3c(c2)NC(=O)c2ccccc2S3)cc1	/	.	/	/	/	.
COC(=O)c1c(NC(C)=O)sc(C(=O)Nc2ccccc2F)c1C	?	7.08µM	?	?	.	.
CC1(C)N=C(N)N=C(N)N1c1cccc(CSc2ccccc2)c1	/	.[9.22 µM]	/	/	.[7.66 µM]	/
CN(C)/C=N/c1c(C#N)cnn1-c1nc2ccccc2s1	.	.	0.13µM	0.11µM	.	.
CCCCNC(=O)CCCn1c(=O)c2ccccc2n(CC(=O)Nc2ccccc2OCC)c1=O	/	.	/	/	/	.
CC(C)Cn1c(=O)c2sccc2n2c(CCCC(=O)NCC(C)c3ccccc3)nnc12 (configuration not stated)	/	/	/	/	/	.
O=C(NC1CC1)c1ccc2c(Cl)c3c(nc2c1)CCCC3	.	.	.	.	.	13µM
SMILES	ELG1 genotox	SMN2 splice enh	Rab9 promoter act	NPC1 prom act	KinaseGlo FLuc	FLuc modulator
O=C(O)/C=C/c1ccc2ccccc2n1	.	.	.	.	.	.
CCc1ccccc1NC(=O)Nc1ccc2c(c1)N(CC)C(=O)c1ccccc1S2	/	/	/	/	/	.
O=C(Nc1cccc(C(F)(F)F)c1)c1cnn(-c2cccc(F)c2)c1C1CCNCC1	/	/	/	/	/	.
CC(=O)c1cc(-c2ccccc2)n(CCC(=O)Nc2nc3c(C)cccc3s2)c1C	/	/	/	/	/	.
COc1ccc2c(c1OC)C(=O)N(c1ccccn1)C2	9.2µM	11µM	2.2µM	3.2µM	.	11µM
CN(C)c1ccc(/C=C/C(=O)c2c(O)c3ccccc3oc2=O)cc1	.	/	?	.	/	21µM
C/C=C\C=C/C(=O)Nc1cccc(C2=NOC3(C2)C[C@@H](C(N)=O)N(C(=O)c2ccc(Cl)cc2)C3)c1 (some centres not stated)	.	/	.	.	/	15.1µM
